Bioassay records as filed in PubChem BioAssay.
In the library only some 4.6% were active in any assay of this set; here they are far more common.
ADAM17 inh – ADAM17 inhibition, QFRET primary screen; recombinant ADAM17, EDANS/DABCYL FRET peptide cleavage; inhibition, % at 6.95 µM; hit rate 0.83% among 370,000; AID 720648;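 active means inhibition above the mean of compounds lying between control limits plus 3 SD, set per campaign, cut at about 8.5% in these data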;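 further: 0% = DMSO-only wells as the low control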
Target sequence (P78536 215-824 limits assumed): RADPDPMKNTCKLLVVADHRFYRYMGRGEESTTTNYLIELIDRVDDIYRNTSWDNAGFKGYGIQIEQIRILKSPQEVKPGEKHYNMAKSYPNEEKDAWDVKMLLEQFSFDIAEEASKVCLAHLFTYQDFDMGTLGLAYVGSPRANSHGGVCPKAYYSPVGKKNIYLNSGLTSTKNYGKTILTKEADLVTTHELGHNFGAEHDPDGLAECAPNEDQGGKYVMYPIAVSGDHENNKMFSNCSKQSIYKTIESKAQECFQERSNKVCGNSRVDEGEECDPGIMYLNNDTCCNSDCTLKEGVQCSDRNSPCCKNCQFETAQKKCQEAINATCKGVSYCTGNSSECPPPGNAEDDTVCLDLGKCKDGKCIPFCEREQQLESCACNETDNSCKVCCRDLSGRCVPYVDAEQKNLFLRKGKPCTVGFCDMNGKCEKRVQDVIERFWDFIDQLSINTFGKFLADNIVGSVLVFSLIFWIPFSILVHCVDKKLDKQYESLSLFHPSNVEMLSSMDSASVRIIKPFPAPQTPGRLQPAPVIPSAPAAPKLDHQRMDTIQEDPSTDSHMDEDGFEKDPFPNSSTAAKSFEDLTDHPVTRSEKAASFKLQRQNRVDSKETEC
FAS TE block – inhibitors of human fatty acid synthase thioesterase domain | inhibition, % at 15 µM | hit rate 0.67% among 360,000 | AID 602261 | recombinant FAS-TE, OMFH fluorogenic substrate, fluorescence endpoint | P49327;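 active means compounds whose normalised, plate-corrected inhibition of enzyme fluorescence in the single-dose primary screen is 50% or more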;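 further: 0% = DMSO with enzyme and 100% = substrate without enzyme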
ADAM10 inh – ADAM10 inhibition, QFRET primary screen. O14672. recombinant ADAM10, EDANS/DABCYL FRET peptide cleavage, 3 h. inhibition, % at 7 µM. hit rate 0.62% among 370,000. AID 720582;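 active means inhibition above a per-campaign cutoff equal to the mean of compounds falling between control-based bounds plus 3 SD, cut at about 20% in these data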;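 further: 0% = DMSO wells while the 100% control is not disclosed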
GRIN3A LBD mod – NR3A (human) ligand-binding domain modulation; Tm shift relative to glycine control, % at 25 µM; hit rate 2.5% among 340,000; NR3A LBD differential scanning fluorimetry, Tm shift; 0% = protein alone, 100% = glycine-bound protein;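 active means melting temperature shift of at least 10% of the positive control shift, at one fixed dose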
KLK7 zymogen act – proKLK7 (human) activation, primary screen. purified proKLK7, EDANS-DABCYL substrate fluorescence; 100% is mature enzyme control, 0% vehicle. activation, % at 7 µM. hit rate 0.9% among 370,000. AID 652039;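 active means activation above the mean of all tested compounds plus 3 SD, computed per campaign excluding outliers beyond control limits, cut at about 13% in these data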
proKLK7 act conf – proKLK7 activation, confirmation | shares compounds with KLK7 zymogen act | hit rate 68% among 3,200 | purified proKLK7, EDANS-DABCYL substrate fluorescence; scaled: vehicle 0, mature enzyme 100 | activation, % at 7 µM;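 active means activation, as change over the incubation, above the mean of all tested compounds plus 3 SD, cut at about 13% in these data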
EDANS interfere – counter-screen for kallikrein-7 activators: EDANS-DABCYL optical interference | activation, % at 7 µM | EDANS-DABCYL substrate fluorescence interference, no enzyme, 4 h; solvent 0%, active enzyme control 100% | hit rate 80% among 3,200 | AID 686952 | shares compounds with KLK7 zymogen act;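 active means activation above the all-compound mean plus 3 SD, ignoring values outside control-based bounds, cut at about 4.8% in these data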;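 further: value is the 4 h activation minus the activation read at time zero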
K7 EDANS ctr – counter-screen for kallikrein-7 activators: EDANS-DABCYL interference, dose response. EDANS-DABCYL peptide fluorescence interference, no enzyme. shares compounds with KLK7 zymogen act. AID 720493. hit rate 20% among 250. EC50, µM;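 active means compounds that raise the fluorescence signal in this interference counterscreen, with EC50 at or below 10 µM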;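 further: intact quenched peptide substrate alone read at 355 nm excitation and 520 nm emission; signal is fluorescence gain from T0 to T4 after four hours at room temperature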
* hit, by the source's call; i = inactive; / = no result shown.

SMILES	ADAM17 inh	FAS TE block	ADAM10 inh	GRIN3A LBD mod	KLK7 zymogen act	proKLK7 act conf	EDANS interfere	others
COc1ccc(-c2cc3ccc(OC(C)C(=O)O)cc3oc2=O)cc1 (stereo unspecified)	i	-6.4	i	-0.6	70.2*	70.1*	67.8*
COC(=O)CS(=O)(=O)c1cccc2cccnc12	-2.5	-3.0	-9.4	1.2	15.9*	12.8*	13.2*
CCOC(=O)[C@@]12CCC3=C1N(CCC3)C(=O)[C@H](CC(=O)NCCC(C)C)C2	-7.0	/	-7.4	/	-0.3	/	/
Cc1oc2c(C)c3oc(=O)c(CCC(=O)NCCCCCC(=O)O)c(C)c3cc2c1C	-91.5	-11.3	-195.6	0.0	20.6*	13.9*	9.3*	K7 EDANS ctr=>69.5
O=S(=O)(Nc1cccc(-c2cn3cccnc3n2)c1)c1ccc(F)cc1	-406.1	-6.4	i	-1.7	58.5*	14.4*	13.7*
Cn1c(=O)c2[nH]c(SCC(=O)NCCc3ccc(F)cc3)nc2n(C)c1=O	-0.3	/	-5.3	/	0.2	/	/
Cc1cccn2c(=O)c3cc(C(=O)NCC4CCCO4)c(=N)n(Cc4cccnc4)c3nc12 (stereo unspecified)	i	3.3	i	-1.3	147.8*	48.7*	60.1*
O=c1c2ccccc2c(/C=N/c2n[nH]c(CCCO)n2)c(O)n1-c1ccccc1Cl	-244.7	-17.5	i	-1.7	27.2*	4.7	5.8*
COc1ccc2oc(-c3ccco3)cc(=O)c2c1	i	0.4	i	-0.5	57.3*	73.7*	71.3*
CN(c1cccc(NC(=O)Nc2cccc(Cl)c2)c1)S(C)(=O)=O	-0.5	6.4	-3.8	-3.8	-0.6	/	/
CCN(CC)Cc1c(O)c(Cl)cc2c(C)cc(=O)oc12	i	-8.3	i	0.8	53.1*	72.9*	66.3*
Cc1cc(NCCO)c2ccccc2n1	-0.9	-4.0	3.6	-1.4	0.8	/	/
O=C(C1CCN(c2ncnc3c2sc2cccc(F)c23)CC1)N1CCCCC1	-9.7	/	-55.1	/	-0.5	/	/
Nc1nc2ccc(Cl)cc2cc1C(=O)NCCCN1CCOCC1	-131.4	/	-493.4	/	19.3*	14.6*	11.8*	K7 EDANS ctr=i
FC(F)(F)c1ccc2nc(CNc3nc(N4CCOCC4)nc4c3ncn4-c3ccsc3)[nH]c2c1	1.4	/	4.7	/	/	/	/
O=C1CCCN1c1ccc(S(=O)(=O)NCCc2ccc(Cl)cc2)cc1	/	1.6	/	-5.6	/	/	/
Nc1[nH]c(C(=O)c2ccccc2)c(-c2cccc(C(F)(F)F)c2)c1C(=O)c1c[nH]c2ccccc12	7.0	/	10.9	/	0.3	/	/
CC(C)c1[nH]nc2c1C(c1ccccc1)N(Cc1ccccc1)C2=O (stereo unspecified)	-5.7	/	-17.2	/	0.7	/	/
Nc1ccc2c(C(F)(F)F)cc(C(F)(F)F)nc2n1	i	-1.8	i	-1.1	38.1*	46.9*	42.2*
COc1ccc2oc(-c3ccncc3)cc(=O)c2c1	-159.7	-6.0	i	0.2	21.0*	37.2*	33.0*
CCn1c2ccccc2c2cc(C=Nn3c(-c4ccccn4)n[nH]c3=S)ccc21	-20.2	/	-79.8	/	-2.3	/	/
CCC(=O)c1cc2c(C)cc(=O)oc2c(C)c1OC(C)=O	-7.4	-1.4	-13.1	-3.8	452.5*	803.8*	771.8*
COc1ccc(CN2C/C(=C/c3ccc(C)cc3)N3C(=O)C[C@@H](c4ccccc4)N=C23)c(OC)c1	1.9	/	5.3	/	-1.1	/	/
O=C(NCc1cccnc1)c1ccc2c(c1)N(Cc1ccccc1)CCS2	-345.5	2.6	i	-1.1	-9.0	/	/
CC(C)(C)OC(=O)C(Oc1ccccc1[N+](=O)[O-])C(=O)OC(C)(C)C	-3.8	/	-16.8	/	324.9*	217.4*	204.8*
SMILES	ADAM17 inh	FAS TE block	ADAM10 inh	GRIN3A LBD mod	KLK7 zymogen act	proKLK7 act conf	EDANS interfere	others
COCCCn1c(=S)[nH]c2ccc(N3CCOCC3)cc2c1=O	-63.9	-6.1	-235.1	-0.1	58.3*	30.2*	48.5*
CCCCCCn1c(=O)n2n(c1=O)[C@@H]1CN(S(=O)(=O)c3ccc(C)cc3)C[C@]1(O)[C@@H](OC(=O)NC1CC1)C2	1.3	-9.1	3.0	/	0.6	/	/
O=C(NC1CCCCN(Cc2cccc(Cl)c2)C1=O)c1ccccn1 (stereo unspecified)	2.6	/	-4.2	/	0.5	/	/
COc1ccc(NC(=O)CN(C)C(=O)c2ccc(COc3ccccc3)cc2)cc1	-4.3	5.4	-10.2	1.7	0.2	/	/
Cc1[nH]c2ccccc2c1CC(=O)Nc1ccc(Nc2cccnc2)c(-c2ccc(-c3ccccc3)cc2F)c1	-37.1	/	-116.5	/	-7.4	/	/
CCN(CC)c1ccc(NC(=O)c2ccccc2Br)cc1S(=O)(=O)Nc1ccccc1OC	3.8	27.4	15.9	-10.2	-1.0	/	/
CCOCCCn1c(=N)c(C(=O)NCCN2CCOCC2)cc2c(=O)n3cccc(C)c3nc21	-433.5	-5.6	i	-0.9	45.3*	13.6*	3.4	K7 EDANS ctr=>69.5
COc1ccc(C2C(C(=O)Nc3ccc(C)c(C)c3)CCC(=O)N2c2ccc(OC)cc2)cc1 (stereo unspecified)	-0.3	/	1.7	/	0.1	/	/
CS(=O)(=O)c1ccc(Cl)c(NC(=O)COC(=O)Cc2c[nH]c3ccccc23)c1	-1.7	3.6	2.1	-3.3	0.2	/	/
COc1ccc(/C=N/NC(=O)c2cc3c(ccc4ccccc43)o2)cc1OC	-56.9	2.8	-218.7	20.1*	42.7*	58.2*	4.5*	K7 EDANS ctr=>69.5
O=C1c2ccccc2NC(c2ccccc2)N1Cc1ccco1 (stereo unspecified)	-405.7	-1.7	i	-0.2	16.5*	17.1*	7.5*	K7 EDANS ctr=>69.5
COCCN1CCn2c(nc3cc(NC(C)=O)ccc32)C1	-120.5	-6.6	-293.9	1.9	-5.6	/	/
CN1C(=O)[C@@]2(O[C@H]3[C@H]4C=C[C@@H]([C@H]5C(=O)N(Cc6ccccc6)C(=O)[C@@H]45)N3C3=C2C(=O)CC3)c2ccccc21	5.5	/	-1.9	/	0.3	/	/
O=C(CSc1nc2nc(-c3cccs3)cc(C(F)(F)F)c2c(=O)[nH]1)C(F)(F)F	i	-1.2	i	-4.0	67.0*	277.6*	260.3*
C[C@H]1[C@H](NC(=O)c2ccc(Cl)c(Cl)c2)CC[C@@]23CCCN2C(=O)CCC[C@@H]13	-5.5	/	-1.6	/	/	/	/
Cc1cc(-c2ccc(C(=O)O)s2)cnc1N	i	-8.9	i	0.7	31.1*	61.4*	69.6*
CCN(CC(=O)Nc1c(F)cccc1F)C(=O)c1ccc(S(=O)(=O)N2CCCCCC2)cc1	0.1	-4.9	5.1	-0.3	-0.7	/	/
CC[C@@H]1C(c2ccccc2)=NN(c2ccc(Br)cc2)[C@H]1C(=O)N1CCOC1=O	-67.2	29.3	-248.8	8.7	27.5*	1.9	1.3
